Many of the other results were omitted from the sample, so hits are more common in it than they were.
HT1080-NT tox = kills 2HG-producing HT-1080-NT fibrosarcoma cells. AID 686970. Potency, µM (series often up to 46.1 µM), for the others: at the top dose activity, negative = less viability, usual class: cytotoxic. HT-1080-NT fibrosarcoma viability, CellTiter-Glo ATP luminescence, 48 h. 1.6% of 360,000 active;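 also: NT is the 2HG producing partner of a matched IDH1 knockdown line; potency is read from the fitted curve at half-maximal effect; 0% = DMSO-treated cells and -100% = media-only wells without cells; nearly all actives have a fitted effect of over 55% in size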
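750 cells/well, RPMI + 5% FBS; 2 h settle, compound pin-transfer, 48 h at 37 degrees C. CellTiter-Glo 10 min RT, luminescence. Normalized to DMSO and media-only wells.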
IL-1B inflam inh = blocks inflammasome-driven IL-1 beta release. THP-1 LPS/ATP IL-1B secretion, AlphaLISA, 16 h; active compounds read low. activity change, % at 57.5 µM. 4.7% of 360,000 active; in the data active = activity change below about -50%; inconclusive = mostly about -30% to -49%
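THP-1 cells pretreated 1 hr with compounds (up to 57.5 uM final), then stimulated with LPS (250 ng/mL final) plus ATP (1.25 mM final); secreted IL-1B measured by AlphaLISA after 16 hr, decreased signal indicating inhibition.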
ALOX12 inh = ALOX12 (human) lipoxygenase inhibition; purified 12hLO, xylenol orange hydroperoxide absorbance; Potency, µM (top dose mostly 108 µM), for inactives: at the top dose activity change, negative = inhibition, actives largely listed as inhibitors; 1.1% of 580,000 active; also: potency is read from the fitted curve at half-maximal effect
Target sequence (P18054 whole entry, looked up): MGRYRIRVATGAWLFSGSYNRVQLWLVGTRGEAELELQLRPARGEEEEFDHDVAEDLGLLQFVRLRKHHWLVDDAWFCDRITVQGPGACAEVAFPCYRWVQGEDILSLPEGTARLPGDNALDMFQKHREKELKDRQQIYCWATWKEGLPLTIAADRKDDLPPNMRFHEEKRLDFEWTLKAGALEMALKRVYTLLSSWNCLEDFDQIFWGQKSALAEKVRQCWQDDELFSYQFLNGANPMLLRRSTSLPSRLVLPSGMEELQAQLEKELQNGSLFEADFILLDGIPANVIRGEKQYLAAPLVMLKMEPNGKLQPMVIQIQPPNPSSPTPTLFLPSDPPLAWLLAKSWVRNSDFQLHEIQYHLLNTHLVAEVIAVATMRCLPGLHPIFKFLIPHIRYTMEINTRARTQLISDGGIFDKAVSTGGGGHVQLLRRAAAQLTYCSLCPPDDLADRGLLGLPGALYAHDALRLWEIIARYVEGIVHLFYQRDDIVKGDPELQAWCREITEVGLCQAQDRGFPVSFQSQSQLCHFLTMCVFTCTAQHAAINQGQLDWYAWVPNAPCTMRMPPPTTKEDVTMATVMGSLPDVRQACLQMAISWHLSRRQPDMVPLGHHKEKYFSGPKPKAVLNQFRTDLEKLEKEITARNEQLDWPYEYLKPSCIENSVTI
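Purified human 12hLO (150 nM final) in 25 mM Hepes, 0.01% Triton X-100, pH 7.0 was preincubated 15 min at room temperature with compound. Then 40 uM arachidonic acid was added, 30 min. Hydroperoxide was read by Fe-XO absorbance ratio 573/405 nm.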
TDP1 cell noCPT = qHTS for Inhibitors of human tyrosyl-DNA phosphodiesterase 1 (TDP1): qHTS in cells in absence of CPT. DT40 Tdp1-/- hTDP1 cells, no CPT, ATP luminescence, 48 h. 15% of 420,000 active. AID 686978, 2013. Potency, µM (doses to about 46.2 µM), without a hit: top-dose activity change, negative = growth inhibition, actives largely listed as inhibitors; also: potency is read from the fitted curve at half-maximal effect; nearly all actives have a fitted effect of over 55% in size
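Seeded 400 DT40-hTDP1 cells/well (vehicle DMSO, no 20 nM CPT); pinned compounds; ≥48 hr at 37 °C; CellTiter-Glo luminescence as viability measure.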
HT1080 IDH1KD tx = kills HT-1080 cells with IDH1 knockdown. HT-1080 IDH1 knockdown viability, ATP luminescence, 48 h. Potency, µM (doses to about 46.1 µM), inactives show top-dose activity, negative = toxicity, most hits filed as cytotoxic. 2% of 360,000 active;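 also: potency is read from the fitted curve at half-maximal effect; 0% = DMSO wells and -100% = cell-free medium wells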
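CellTiter-Glo luminescence after 48 h compound exposure at 37 degrees C of IDH1-knockdown HT-1080 cells in 5% FBS RPMI. %Activity scaled between DMSO wells and cell-free media wells, with curves fitted and assigned curve classes.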
TDP1 cell CPT = DT40-hTDP1 cell growth loss with CPT; Potency, µM (titrated, usually from 46.2 µM), inactives show top-dose activity change, negative = growth inhibition, hits mostly inhibitors; 12% of 420,000 active; chicken DT40 Tdp1-/-;hTDP1 cells + 20 nM CPT, ATP luminescence, 48 h; also: potency is read from the fitted curve at half-maximal effect; nearly all actives have a fitted effect of over 55% in size
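Chicken DT40 Tdp1-/- cells complemented with human TDP1, 400 cells/well, exposed to compounds plus 20 nM camptothecin for at least 48 h at 37 C; viability read as ATP content by CellTiter-Glo luminescence.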
An asterisk follows results filed as active; ? = inconclusive; nt = no result given; [ ] = another dose, or the depositor's remark. Unless noted, calls follow the shape of the dose curve; as a rule, active = well fitted curve in the direction sought with a large enough effect; inconclusive = small, poorly fitted or top-dose-only effect, or another doubt; inactive = no such curve, though single readings can be large; an effect the other way counts as inactive or inconclusive. Unless noted, % is scaled to controls: 0 for no effect and ±100 for the full control effect.

SMILES | HT1080-NT tox | IL-1B inflam inh | ALOX12 inh | TDP1 cell noCPT | HT1080 IDH1KD tx | TDP1 cell CPT
N#Cc1ccc2[nH]cc(C=O)c2c1 | nt | nt | 10% | nt | nt | nt
Nc1nc(N)c2nc(-c3ccccc3)c(N)nc2n1 | 2.3µM* | 41 | -17% | 2.1µM* | 2.9µM* | 15µM*
CCOC(=O)c1cnc(SCc2nc(-c3cccc(C)c3)oc2C)nc1N | nt | nt | 7% | nt | nt | nt
O=C(N1CCCC1)C1(CCO)CC12CCOCC2 (stereo unspecified) | nt | nt | -5% | nt | nt | nt
CNC(=O)[C@@H]1CN(C(=O)c2cc3cc(OC)ccc3[nH]2)C[C@H]1CO | nt | nt | 8% | nt | nt | nt
CC1CN(Cc2ccc(Cl)cc2Cl)CC(C)O1 (stereo unspecified) | 15% | 45 | 0.63µM* | ? | 0% | -3%
COc1cccc(Nc2cc(C)c3ccccc3n2)c1 | -23% | -55* | 0% | ? | ? | -10%
CC(=O)n1c2ccccc2c2c1c1ccccc1n2C | 23µM* | 0 | 30% | -23% | ? | -19%
Cc1cc(=O)oc2c(N)nccc12 | -25% | -105* | nt | ? | -16% | ?
COc1ccc(/C=N/OC(=O)Nc2ccccc2OC)cc1 | 9.2µM* | 0 | 1% | 1.6µM* | 5.8µM* | 1.5µM*
CCc1ccc(NC(=O)CC2C(=O)N(c3cccc(C)c3)C(=O)N2Cc2ccc(F)cc2)cc1 (stereo unspecified) | nt | nt | ? | -98% | nt | ?
Cc1ccc(Nc2cccc3ccccc23)cc1 | nt | nt | -26% | nt | nt | nt
Cc1ccc(-c2cc(C(=O)N/N=C/c3ccccc3O)n[nH]2)o1 | ? | 84 | -20% | 5.2µM* | ? | 5.2µM*
CC1CCCN(C(=O)C2CCN(c3ncnc4c3nc3n4CCCCC3)CC2)C1 (stereo unspecified) | -7% | -3 | 5% | 23µM* | 0% | ?
FC(F)(F)c1cc(Cl)c2nc(-c3ccco3)c(Cc3ccccc3C(F)(F)F)n2c1 | -8% | 0 | 10µM* | 15µM* | ? | ?
Cc1nc(-c2cn(C3CCCN(C(=O)c4cccc(Cl)c4)C3)nn2)no1 (stereo unspecified) | nt | nt | 1% | nt | nt | nt
COC(=O)N/N=C/c1cc(Cl)cc(Cl)c1OCc1ccccc1 | 0% | -1 | 0% | ? | -1% | 18µM*
COc1cc(/C=C(\C#N)c2ccccn2)ccc1OCc1ccccc1Cl | 2% | -21 | -21% | ? | 4% | 15µM*
Cc1ccc(S(=O)(=O)N2CCOCC2)cc1N/N=C(\C#N)c1nc2ccccc2[nH]1 | -5% | 2 | -1% | 26µM* | -11% | ?
CCOC(CN1C(=O)[C@](CC(=O)Nc2ccc(C)cc2)(NC(=O)Nc2ccc(C)cc2)c2ccccc21)OCC | nt | nt | 3%[57.4 µM] | nt | nt | nt
Oc1ccc(NCc2cccs2)cc1 | ? | 9 | ? | 13µM* | ? | ?
COc1ccc(Nc2nc(Nc3cc(C)ccc3C)c3nccnc3n2)cc1Cl | nt | nt | 2% | nt | nt | nt
CCN(CC)C(=O)CSc1nnc2nnc3cc(OC)ccc3n12 | 13µM* | 12 | ? | -4% | ? | -3%
CCOc1ccccc1CNC(=O)C1CCCN(c2ncnc3onc(CC)c23)C1 (stereo unspecified) | nt | nt | 4% | nt | nt | nt
